ChEMBL document CHEMBL1157539, “Thousands of chemical starting points for antimalarial lead identification” (Nature, 2010)

Columns and labels:
Type in all cases: functional
Plasmodium falciparum [1] = experiment: GSK_TCMDC: Inhibition of Plasmodium falciparum 3D7 in whole red blood cells, using parasite LDH activity as an index of growth. Test compounds present at 2uM
Plasmodium falciparum [2] = experiment: GSK_TCMDC: Inhibition of Plasmodium falciparum Dd2 in whole red blood cells, using parasite LDH activity as an index of growth. Test compounds present at 2uM
HepG2 = experiment: GSK_TCMDC: Percent inhibition of human HepG2 cell line. Test compounds present at 10uM.

Row | SMILES | Inhibition (Plasmodium falciparum [1]) | Inhibition (Plasmodium falciparum [2]) | Inhibition (HepG2)
1 | Cc1cccc(C(=O)Nc2ccnc(N3CCC(N(C)Cc4ccccc4)CC3)c2)c1.O=C(O)C(F)(F)F | 93% | 2% | 12%
2 | Nc1ccc(-c2cnc3[nH]cc(-c4ccc(C(=O)O)cc4)c3c2)cn1.O=C(O)C(F)(F)F | 97% | 99% | 48%
3 | O=C(NC1CCCCN(Cc2ccccc2O)C1)c1ccc(Cl)c(Cl)c1.O=C(O)C(F)(F)F (stereo not given) | 96% | 96% | 0%
4 | CC(C)Oc1cc(-c2ccc(S(C)(=O)=O)cc2)nc(N(Cc2cccc(F)c2F)Cc2cccc(F)c2F)n1 | 100% | 99% | 10%
5 | Cc1ccc(NC(=O)NC2CCN(c3ccnc4ccccc34)C2)cc1.O=C(O)C(F)(F)F (stereo not given) | 99% | 48% | 7%
6 | O=C(NC1CCN(Cc2ccc(O)cc2)CC1)c1ccc(Cl)c(Cl)c1.O=C(O)C(F)(F)F | 95% | 3% | 1%
7 | COc1ccc(C(=O)Nc2ccc3nc(N4CCCCC4)cc(C)c3c2)cc1OC | 92% | 7% | 15%
8 | O=C(Nc1cccc(CN2CCCN(Cc3ccc(O)cc3)CC2)c1)c1cccc(C(F)(F)F)c1.O=C(O)C(F)(F)F | 100% | 71% | 9%
9 | CCC(C)c1ccc(-n2c(Nc3ccccc3)nc3cc(S(N)(=O)=O)ccc32)cc1 (stereo not given) | 88% | 28% | 0%
10 | Cl.c1ccc(Oc2ccc(Nc3ccnc(Nc4ccc5cn[nH]c5c4)n3)cc2)cc1 | 94% | 33% | 6%
11 | Nc1nccc2ccc(-c3ccc4nccn4c3)cc12.O=C(O)C(F)(F)F | 100% | 100% | 15%
12 | Cc1ccc(NC(=O)c2cc(Br)cc(N3CCC(N(C)C)CC3)c2)cc1F.O=C(O)C(F)(F)F | 100% | 80% | 23%
13 | O=S(=O)(Nc1cccc(CCN2CCCCC2CCN2CCCC2)c1)c1ccc(Oc2ccccc2)cc1 (stereo not given) | 94% | 1% | 52%
14 | CCOc1cc2ncnc(Nc3ccc(OCc4c(F)cccc4F)c(OC)c3)c2cc1OCC.Cl | 96% | 60% | 7%
15 | CC(CCc1ccccc1)NCC(O)c1ccc2c3c(cccc13)S(=O)(=O)N2C.Cl (stereo not given) | 99% | 99% | 16%
16 | CN(CCCCCN1CCC(NC(=O)Nc2ccc(C(F)(F)F)cc2)C1)C(=O)/C=C/c1ccc(Cl)c(Cl)c1 (stereo not given) | 100% | 11% | 28%
17 | COC(=O)c1ccc(-c2ccc(-c3cccnc3)cc2C)cc1 | 100% | 98% | 81%
18 | C=CC[C@H](NC(=O)c1ccc(NS(=O)(=O)c2ccc3nc(N)[nH]c(=O)c3c2)cc1)C(=O)OCCCC | 97% | 2% | 61%
19 | Cc1noc(C)c1-c1cccc(CNCc2cccc(-c3ccc(-c4nc5ccccc5[nH]4)cc3)c2)c1.O=C(O)C(F)(F)F | 100% | 76% | 27%
20 | COC(=O)c1cccc(CNCc2ccc(-c3ccc(-c4nc5cc(F)ccc5[nH]4)s3)cc2)c1.O=C(O)C(F)(F)F | 100% | 82% | 4%

Row | SMILES | Inhibition (Plasmodium falciparum [1]) | Inhibition (Plasmodium falciparum [2]) | Inhibition (HepG2)
21 | Clc1cccc(C=NN=c2cc[nH]c3ccccc23)c1 | 100% | 44% | 5%
22 | Fc1ccc2[nH]c(-c3ccc(-c4ccc(CN5CCCCC5)cc4)cc3)nc2c1.O=C(O)C(F)(F)F | 98% | 100% | 31%
23 | COc1cc(C(C)C)nc2ccc(NC(=O)c3ccc(C(=O)Nc4ccc5nc(C(C)C)cc(OC)c5c4)cc3)cc12 | 95% | 72% | 39%
24 | Cc1ccccc1C(O)CNc1ccnc(Nc2cccc(C#N)c2)n1 (stereo not given) | 94% | 12% | 22%
25 | Cc1cccc2nc(-c3ccc(-c4ccc(CNCc5ccc(S(C)(=O)=O)cc5)cc4)cc3)[nH]c12.O=C(O)C(F)(F)F | 93% | 38% | 19%
26 | COc1cc2nc(Nc3ccc(Oc4ccccc4)cc3)nc(Nc3ccc(Oc4ccccc4)cc3)c2cc1OC | 95% | 45% | 5%
27 | c1ccc(Oc2ccc(Nc3ccnc4ccc(-c5ccco5)cc34)cc2)cc1 | 87% | 32% | 0%
28 | CN(CCc1ccccc1)c1ncc(-c2ccccc2CNCc2ccccc2O)cn1 | 99% | 94% | 10%
29 | Cc1ccc2nc(N(CCCn3ccnc3)C(=O)C=Cc3cccs3)sc2c1.Cl | 100% | 57% | 22%
30 | CCOC(=O)c1c(SCc2cccc(F)c2F)[nH]c2ccccc2c1=O | 98% | 95% | 1%
31 | Cl.O=C(c1cccc(COc2ccc3c(c2)CCN(C2CCCC2)CC3)c1)N1CCN(c2ccncc2)CC1 | 100% | 35% | 49%
32 | CC(=O)Nc1ccc(C(=O)Nc2cccc(-c3ccc(-c4nc5cc(C(F)(F)F)ccc5[nH]4)s3)c2)cn1 | 100% | 98% | 42%
33 | O=C(c1ccc(-c2cccc(-c3nc4cc(F)ccc4[nH]3)c2)cc1)N1CCCCC1CN1CCC(O)C1 (stereo not given) | 91% | 0% | 11%
34 | NC1CCCN(Cc2ccc(-c3ccc(-c4nc5cc(F)ccc5[nH]4)s3)cc2)C1.O=C(O)C(F)(F)F (stereo not given) | 100% | 98% | 40%
35 | Cc1cccc2nc(-c3cccc(-c4ccc(NC(=O)NCc5ccccc5)cc4)c3)[nH]c12 | 100% | 47% | 35%
36 | O=C(CNCC1CCCCC1)Nc1cc(C(F)(F)F)ccc1Cl | 86% | 67% | 1%
37 | O=C(Nc1ccc2c(c1)CCNCC2)Nc1ccc2ccccc2c1.O=C(O)C(F)(F)F | 84% | 23% | 0%
38 | CC(=O)Nc1ccc(CN2CCC(NC(=O)c3ccc(-c4cccc(Cl)c4)s3)CC2)cc1.O=C(O)C(F)(F)F | 97% | 59% | 34%
39 | O=C(CCc1c[nH]cn1)Nc1cccc(-c2cccc(-c3nc4cc(C(F)(F)F)ccc4[nH]3)c2)c1 | 100% | 99% | 17%
40 | CN1CCN(c2cc3c(Nc4ccc5c(cnn5Cc5ccccc5)c4)ncnc3cn2)CC1 | 88% | 35% | 9%

Row | SMILES | Inhibition (Plasmodium falciparum [1]) | Inhibition (Plasmodium falciparum [2]) | Inhibition (HepG2)
41 | COc1ccc(CNCc2ccccc2)cc1-c1ccc(S(=O)(=O)NCCN2CCCC2)s1.O=C(O)C(F)(F)F | 100% | 62% | 32%
42 | COc1cc(F)c2ncc(Cl)c(CCN3CCC(NCc4ccc5c(n4)NC(=O)CO5)CC3)c2c1.Cl | 89% | 19% | 20%
43 | Br.CC(=O)Nc1nc(C)c(-c2csc(Nc3ccc(Cl)cc3)n2)s1 | 96% | 93% | 14%
44 | C=C[C@]1(C)C[C@@H](OC(=O)NC(=O)CCCS(=O)(=O)c2nnc(C)s2)[C@]2(C)[C@H](C)CC[C@]3(CCC(=O)[C@H]32)[C@@H](C)[C@@H]1O | 94% | 97% | 0%
45 | O=C(NCCCCN1CCC(c2c[nH]c3ccccc23)CC1)c1sc(-c2ccc(C(F)(F)F)cc2)nc1CO | 94% | 3% | 34%
46 | Cc1ccc(-c2ccc3c(c2)C=C(C(=O)NCC2CCN(CC4CCN(C(=O)/C=C/c5ccc(Cl)c(Cl)c5)CC4)CC2)CCC3)cc1 | 99% | 70% | 96%
47 | COc1ccc(Nc2nc(NCc3ccc(-n4ccnc4)cc3)cc(-c3ccc(OC)cc3)n2)cc1 | 96% | 25% | 8%
48 | COc1ccc2c(Nc3ccc(N4CCN(C)CC4)cc3)cc(C)nc2c1 | 100% | 9% | 23%
49 | O=C(NC1CCN(CCN2CCC(c3ccccc3C(F)(F)F)CC2)CC1)c1ccc(-c2ccc(Cl)cc2)cc1 | 100% | 68% | 39%
50 | Cn1c(N)cc(-c2ccc(Br)cc2)c2c(=O)nc(N)nc1-2 | 80% | 57% | 5%
51 | O=C(C=Cc1ccc(Cl)c(Cl)c1)NCCCCCN1CCCC(CCCNC(=O)c2ccc3c(c2)OCO3)C1 (stereo not given) | 95% | 4% | 30%
52 | O=C(Nc1ccc(OC(F)(F)F)cc1)NC1CCN(c2ccnc3ccccc23)CC1.O=C(O)C(F)(F)F | 100% | 40% | 40%
53 | Cc1ccc(Cn2c(N3CCC(C(=O)NCc4cccs4)CC3)nc3ccccc32)cc1 | 99% | 71% | 0%
54 | O=C(NCCCCCN1CCC(c2c[nH]c3ccccc23)CC1)Nc1cccc(Cl)c1 | 86% | 0% | 36%
55 | CN1CCc2ccc(NC(=O)Nc3ccc(Cl)c(Cl)c3)cc2C1 | 80% | 22% | 0%
56 | O=C(O)C(F)(F)F.c1cc(-c2ccc(CNCCc3ccncc3)cc2)cc(-c2nc3ccccc3[nH]2)c1 | 100% | 99% | 41%
57 | CC(C)(C)NCCN(Cc1ccc(-c2ccc(C(F)(F)F)cc2)cc1)C(=O)Cn1c(CCc2cccc(F)c2F)nc(=O)c2c1CCC2.O=C(O)C(O)C(O)C(=O)O | 95% | 48% | 6%
58 | CC(CN1CCN(C)CC1)C(=O)Nc1ccc(-c2cccc(-c3nc4ccccc4[nH]3)c2)cc1 (stereo not given) | 94% | 81% | 4%
59 | O=[N+]([O-])c1cccc(C(Nc2ccccn2)c2ccc3cccnc3c2O)c1 (stereo not given) | 86% | 29% | 53%
60 | O=C(N[C@H](CC1CCCCC1)C(=O)NC1CCCc2ccccc21)c1ccc(O)c(-c2cccc([N+](=O)[O-])c2)c1 (stereo not given in full) | 99% | 98% | 0%
